Laboratory results from the supplement of paper PMC10981050.
Several values for one entry are separate records, joined by “and”; a condition that tells them apart may be missing. Equal values may be shown once. Where a name gives a salt, the structure may show the parent alone.

What was measured:
Test in all cases: cell viability relative to vehicle control; higher = less cytotoxic
Conditions in all cases: 10 µM
[1] = tested on: K562
In short: (§1)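 Screening covered the Selleck bioactive, kinase and epigenetic probe libraries, less identity-inconsistent compounds, on CRISPR-edited mutant clones and isogenic wild-type clones of four leukaemia lines. Cells, at 2000 per well in 50 µL medium, received a single 10 µM acoustically dispensed dose. After 48 h the supernatant was removed and CellTiter-Glo luminescence was read. Viability was analysed in Genedata Screener as percent of the on-plate vehicle control.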

[2] = tested on: MARIMO
In short: as §1

[3] = tested on: MOLM14
In short: as §1

[4] = tested on: OCI-AML2
In short: as §1

Row | Compound | cell viability ([1]; SRSF2 genotype: SRSF2 P95H/wt) | cell viability ([1]; SRSF2 genotype: SRSF2 wt/wt) [%] | cell viability ([2]; SRSF2 genotype: SRSF2 P95H/wt) [%] | cell viability ([2]; SRSF2 genotype: SRSF2 wt/wt) [%] | cell viability ([3]; SRSF2 genotype: SRSF2 P95H/wt) [%] | cell viability ([3]; SRSF2 genotype: SRSF2 wt/wt) [%] | cell viability ([4]; SRSF2 genotype: P95H/wt) [%] | cell viability ([4]; SRSF2 genotype: wt/wt) [%]
1 | C[C@@H]1O[C@@H](O[C@@H]2[C@@H](O)[C@H](OCCc3ccc(O)c(O)c3)O[C@H](CO)[C@H]2OC(=O)/C=C/c2ccc(O)c(O)c2)[C@H](O)[C@H](O)[C@H]1O [Verbascoside] | 86.6% and 86% | 87.4 | 82.8 | 92.3 | 81.9 | 92.9 | 92.7 | 92.5
2 | CN(C)Cc1cccc(N=C(c2ccccc2)c2c(O)[nH]c3cc(C(=O)N(C)C)ccc23)c1 | 88.8% and 90.6% | 79.6 | 60.9 | 63.4 | 38.4 | 31.6 | 38.5 | 36.2
3 | CN(C)C(=S)NN=C(c1ccccn1)c1ccccn1 | 30% and 40.3% | 30.9 | 11.5 | 20.1 | 1.77 | 0.87 | 10.9 | 10.6
4 | CN(C)CCCCC(=O)Nc1ccc(NC(=S)NC(=O)c2ccc(C(C)(C)C)cc2)cc1 [Tenovin-6] | 2.61% and 5.21% | 12.4 | 1.49 | 1.85 | 1.6 | 0.76 | 1.27 | 5.3
5 | O=C(O)[C@]1(Cc2cccc(Nc3nccs3)n2)CC[C@@H](Oc2cccc(Cl)c2F)CC1 | 17.3% and 19.3% | 18.6 | 66.6 | 68.2 | 27.7 | 20.6 | 17.8 | 24.8
6 | Cc1cccc(-c2[nH]ncc2-c2ccc3ncccc3n2)n1 | 97.9% and 108% | 107 | 107 | 114 | 94.6 | 105 | 78.9 | 83.5
7 | C=C[C@@H]1C[C@]1(NC(=O)[C@@H]1C[C@@H]2CN1C(=O)[C@H](C(C)(C)C)NC(=O)O[C@@H]1C[C@H]1CCCCCc1nc3ccc(OC)cc3nc1O2)C(=O)NS(=O)(=O)C1CC1 [Grazoprevir] | 96.2% and 101% | 93.4 | 115 | 123 | 111 | 105 | 116 | 115
8 | O=C([O-])[O-].[Li+].[Li+] [Lithium carbonate] | 111% and 113% | 108 | 99.6 | 112 | 105 | 108 | 117 | 96.9
9 | COc1ccc(-n2c(SCCCN3C(=O)c4cccc5cccc(c45)C3=O)nnc2-c2ccncc2)cc1 | 100% and 88.5% | 88.4 | 101 | 103 | 102 | 101 | 95.5 | 100
10 | O[C@@H](COc1cccc2ncccc12)CN1CCN([C@@H]2c3ccccc3[C@@H]3[C@H](c4ccccc42)C3(F)F)CC1 | 60.6% and 54.3% | 54.9 | 56.6 | 55.6 | 39.8 | 36.2 | 39.2 | 40.7
11 | CCOC(=O)CC(=O)N1CCSC1COc1ccccc1OC (stereo unspecified) [Moguisteine] | 99.2% and 102% | 97.3 | 98.3 | 108 | 100 | 105 | 105 | 92
12 | Cc1nc2ccc(-n3ncc(C(=O)c4cc5ccccc5[nH]4)c3N)cc2[nH]1 | 73.6% and 86.9% | 76.5 | 90.6 | 103 | 41.2 | 47.5 | 42.6 | 43.7
13 | Cc1cc(C)c(-c2csc(NC(=O)c3ccccc3)n2)c(C)c1 | 58.4% and 51.8% | 51 | 35.1 | 31.6 | 45 | 40.5 | 39.5 | 27.5
14 | O=C1Nc2ccc(CN3C(=O)CSC3=O)cc2/C1=C/c1cc(CN2CCOCC2)c[nH]1 | 98.7% and 100% | 103 | 97.1 | 100 | 92 | 100 | 97.6 | 91
15 | COc1nc(C)nc(Cl)c1NC1=NCCN1 [Moxonidine] | 101% and 86.7% | 84.3 | 87.2 | 95.5 | 89.9 | 94.8 | 97.5 | 89.6
16 | CC(=O)O[C@@H]1C[C@H](O)[C@@]23CO[C@@H](O)[C@]1(C)[C@@H]2C[C@@H](O)[C@]1(C)[C@@H]3C(=O)[C@H](OC(C)=O)[C@@]2(C)[C@H](c3ccoc3)C[C@H]3O[C@]321 [Toosendanin] | 45.5% and 43% | 42.4 | 38.2 | 34.2 | 37.1 | 11.1 | 23.8 | 23.9
17 | CCN(CC)CCOC(=O)c1ccc(N)cc1 [Procaine (Novocaine) HCl] | 98.7% and 100% | 95.9 | 109 | 112 | 98.6 | 99.7 | 93.2 | 110
18 | Cc1ccc(C(C)C)c(O)c1 [Thymol] | 96.2% and 91.7% | 99 | 97.9 | 102 | 97.1 | 105 | 98.3 | 101
19 | CCC(=O)NS(=O)(=O)c1ccc(-c2c(-c3ccccc3)noc2C)cc1 [Parecoxib] | 100% and 96.7% | 97.5 | 101 | 108 | 101 | 101 | 88.3 | 99.7
20 | COc1cc(-c2ncn(/C=C\C(=O)OC(C)C)n2)cc(C(F)(F)F)c1 | 5.77% and 12.8% | 10.7 | 19.1 | 20.6 | 2.46 | 0.92 | 4.82 | 9.13
21 | Nc1ccc(S(=O)(=O)Nc2ncccn2)cc1 [Sodium sulfadiazine] | 98.3% and 99.1% | 102 | 106 | 97.4 | 98.1 | 102 | 109 | 96.8

Row | Compound | cell viability ([1]; SRSF2 genotype: SRSF2 P95H/wt) | cell viability ([1]; SRSF2 genotype: SRSF2 wt/wt) [%] | cell viability ([2]; SRSF2 genotype: SRSF2 P95H/wt) [%] | cell viability ([2]; SRSF2 genotype: SRSF2 wt/wt) [%] | cell viability ([3]; SRSF2 genotype: SRSF2 P95H/wt) [%] | cell viability ([3]; SRSF2 genotype: SRSF2 wt/wt) [%] | cell viability ([4]; SRSF2 genotype: P95H/wt) [%] | cell viability ([4]; SRSF2 genotype: wt/wt) [%]
22 | COc1cc(C)c2c(=O)c(-c3ccccc3)coc2c1 [5-Methyl-7-methoxyisoflavone] | 101% and 95.6% | 92.2 | 85.2 | 90.2 | 97.1 | 92.6 | 93.4 | 88.4
23 | Clc1ccc(C(c2c[nH]c3ccccc23)c2c[nH]c3ccccc23)cc1 | 83% and 83.3% | 76.5 | 86.3 | 93.2 | 62.7 | 73 | 92 | 96.7
24 | COCCOc1ccc2c(c1)ncn2-c1ccc2cccc(N3CCC(N)CC3)c2n1 | 72.2% and 70.2% | 63.5 | 2.19 | 1.07 | 0.96 | -0.03 | 0.57 | 3.99
25 | CCCOC(=O)c1ccc(O)cc1 [Propylparaben] | 96.5% and 97.2% | 101 | 91.3 | 107 | 98.9 | 105 | 95.6 | 90.1
26 | Cc1cc(CN2CCN(c3c(Br)cnc4nc(-c5ccc(N6CCN(C)CC6)cc5)[nH]c34)CC2)no1 | 19.6% and 18.5% | 24.2 | 88.8 | 87 | 0.57 | 0.62 | 6.22 | 1.52
27 | CCn1nc(C2CCN(C(=O)CCO)CC2)nc1-c1cnc(N)c(-c2nnc(C(C)(C)C)o2)n1 | 97.5% and 109% | 104 | 57.5 | 50.7 | 38.2 | 50.8 | 21.3 | 34.6
28 | C[S+](CC[C@H](N)C(=O)[O-])C[C@H]1O[C@@H](n2cnc3c(N)ncnc32)[C@H](O)[C@@H]1O (stereo partly specified) [Ademetionine] | 108% and 105% | 119 | 104 | 108 | 109 | 111 | 129 | 133
29 | CC(=O)OCC1=C(C(=O)O)N2C(=O)[C@@H](NC(=O)Cc3cccs3)[C@H]2SC1 [Cephalothin] | 94.9% and 98.7% | 96.1 | 95.8 | 100 | 94.7 | 101 | 95.1 | 104
30 | CN1CCN(C(=O)c2cc3cc(Cl)ccc3[nH]2)CC1 | 99% and 97.5% | 98.6 | 100 | 98.7 | 92.6 | 99.3 | 109 | 96.6
31 | N#CC(c1ccc(Cl)cc1)c1c(Cl)cc(-n2ncc(=O)[nH]c2=O)cc1Cl (stereo unspecified) [Diclazuril] | 101% and 88.5% | 85.2 | 83.8 | 94.7 | 84.4 | 86.3 | 91.3 | 80.8
32 | NC1(C(=O)N[C@@H](CCO)c2ccc(Cl)cc2)CCN(c2ncnc3[nH]ccc23)CC1 | 82.6% and 83.6% | 79 | 66.6 | 67.1 | 28.5 | 33.3 | 59.8 | 55.8
33 | CC(C)c1ccccc1Cc1cc(C(=O)Nc2ccc(S(=O)(=O)c3ccccc3C(C)(C)C)cc2)c(O)c(O)c1O | 8.56% and 5.5% | 7.92 | 17.6 | 18.2 | 4.45 | 1.48 | 2.91 | 8.83
34 | COc1ccc(S(=O)(=O)N(C(C)=O)c2ccccc2/C=C/c2cc[n+]([O-])cc2)cc1 | 19.2% and 41.4% | 38.4 | 6.78 | 8.02 | 15.9 | 3.3 | 6.25 | 9.13
35 | CC1CCc2cc(F)cc3c(=O)c(C(=O)O)cn1c23 (stereo unspecified) [Flumequine] | 96.6% and 94.5% | 97.5 | 95.6 | 104 | 95.1 | 102 | 96.3 | 107
36 | CC1(C)O[C@@H]2[C@@H](CO[C@@]3(COS(N)(=O)=O)OC(C)(C)O[C@@H]23)O1 [Topiramate] | 99.1% and 107% | 99.3 | 104 | 106 | 107 | 105 | 104 | 113
37 | Cc1ccc(Sc2cncc3sc(C(N)=O)cc23)cc1 | 91.6% and 90.7% | 90.6 | 95.7 | 102 | 89.3 | 100 | 68.8 | 69.4
38 | O=C1NCCc2[nH]c(-c3ccncc3)cc21 | 50.4% and 42% | 63.5 | 12.7 | 7.5 | 1.91 | 0.86 | 4.1 | 14.9
39 | Cc1cc(N2CCOCC2)cc2[nH]c(-c3c(NCC(O)c4cccc(Cl)c4)cc[nH]c3=O)nc12 (stereo unspecified) | 46.4% and 36.7% | 52.1 | 33.2 | 31 | 5.77 | 9.63 | 7.45 | 18
40 | CN(C)c1ccc(C(=O)NCCCCCCC(=O)NO)cc1 | 1.52% and 16.7% | 6.13 | 6.98 | 14.2 | 1.22 | 0.66 | 2.92 | 6.46
41 | COc1ccc2[nH]cc(CCNC(C)=O)c2c1 [Melatonin] | 104% and 109% | 100 | 109 | 101 | 103 | 105 | 118 | 103
42 | COc1ccc2c(c1)[C@]1(C[C@H]1c1ccc3c(/C=C/c4ccc(CN5C[C@@H](C)O[C@@H](C)C5)cc4)n[nH]c3c1)C(=O)N2 | 13.4% and 27.5% | 17.7 | 30.9 | 29.3 | 14.5 | 10.7 | 11.6 | 20.3
